# Fam108B counter: counter-screen for RBBP9 inhibitors: inhibitors of mouse Fam108B; recombinant Fam108B, FP-Rh probe fluorescence polarization; inhibition, % at 9.51 µM; 0.33% of 300,000 active; AID 1947;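 active = inhibition above the screen mean inhibition plus 3 SD, computed separately per campaign, cut at about 18% in these data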;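 note: inhibitors lower polarization as less probe binds the enzyme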
# PAD4 FP inh: inhibitors of human PAD4; 0.41% of 330,000 active; recombinant PAD4, RCA probe fluorescence polarization; AID 485272; inhibition, % at 6.36 µM; Q9UM07;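 active = percent inhibition above a cutoff equal to the mean of all tested compounds plus 3 SD, cut at about 15% in these data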;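 note: 0% = PAD4 with RCA probe and DMSO and 100% = probe without PAD4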
# PME-1 primary: PME-1 (human) inhibition. Q9Y570. recombinant PME-1, FP-Rh probe fluorescence polarization. inhibition, % at 5.9 µM. 0.53% of 320,000 active;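 active = inhibition above the campaign mean of all compounds plus 3 SD, cut at about 26% in these data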;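 note: competitive labeling of PME-1 active site by serine hydrolase directed probe; 0% = PME-1 with DMSO and 100% = wells lacking PME-1 enzyme; inhibitors block probe labeling so polarization falls and inhibition rises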
# LYPLA1 inh: blocks human lysophospholipase 1, a PME1 counter-screen; recombinant LYPLA1, FP-Rh probe fluorescence polarization; AID 2174; 0.16% of 320,000 active; O75608; inhibition, % at 5.9 µM;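 active = inhibition above the mean of all tested compounds plus 3 SD, set per campaign, cut at about 14% in these data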;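 note: inhibitors block serine hydrolase probe labeling of LYPLA1 so polarization falls; 0% = enzyme with DMSO and 100% = wells lacking LYPLA1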
# GSTO1 counter: counter-screen for RBBP9 inhibitors: inhibitors of human GSTO1 | inhibition, % at 5.96 µM | recombinant GSTO1, activity-based probe fluorescence polarization | P78417 | 1.1% of 300,000 active | AID 1974;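 active = inhibition above the campaign mean inhibition plus 3 SD, cut at about 35% in these data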;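 note: 0% = GSTO1-1 with DMSO and 100% = wells lacking GSTO1-1 enzyme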
# Target sequence (P78417 whole entry, looked up): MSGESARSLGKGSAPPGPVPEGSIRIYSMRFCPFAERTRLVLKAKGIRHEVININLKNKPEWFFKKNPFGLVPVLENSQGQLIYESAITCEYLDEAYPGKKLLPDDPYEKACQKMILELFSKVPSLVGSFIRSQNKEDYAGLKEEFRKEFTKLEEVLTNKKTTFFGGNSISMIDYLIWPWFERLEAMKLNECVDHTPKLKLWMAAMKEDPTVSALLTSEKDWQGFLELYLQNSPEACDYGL
# LYPLA2 inh: blocks human lysophospholipase 2, a PME1 counter-screen | inhibition, % at 5.9 µM | recombinant LYPLA2, FP-Rh probe fluorescence polarization | 0.38% of 320,000 active | AID 2177 | O95372;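 active = inhibition above the screen-wide mean plus 3 SD, limit set per campaign, cut at about 26% in these data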;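 note: 0% = LYPLA2 with DMSO and 100% = wells lacking LYPLA2 enzyme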
# Target sequence (O95372 whole entry, looked up): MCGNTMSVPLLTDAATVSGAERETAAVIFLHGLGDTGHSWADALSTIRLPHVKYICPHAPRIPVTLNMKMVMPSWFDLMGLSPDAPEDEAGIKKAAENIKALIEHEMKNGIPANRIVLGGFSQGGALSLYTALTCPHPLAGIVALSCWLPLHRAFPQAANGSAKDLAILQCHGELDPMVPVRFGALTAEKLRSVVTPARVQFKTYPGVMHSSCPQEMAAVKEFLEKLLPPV
# GSTO1 confirm: confirmation of human GSTO1 inhibitors. recombinant GSTO1, probe fluorescence polarization. 54% of 2,400 active. AID 2176. inhibition, % at 5.96 µM. shares compounds with GSTO1 counter;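 active = inhibition above the primary screen's cutoff, its mean inhibition plus 3 SD, cut at about 35% in these data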;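 note: loss of polarization as inhibitors block binding of rhodamine sulfonate ester activity probe; 0% = GSTO1 with DMSO and 100% = wells lacking GSTO1 enzyme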
# GSTO1 recomb ABPP: inhibitors of recombinant human GSTO1. 30% of 130 active. shares compounds with GSTO1 counter. gel ABPP SE-Rh probe fluorescence. inhibition, % at 1 µM;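 active = inhibition of the enzyme GSTO1 above about 75%, limit read from the data; inactive = inhibition below that limit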
# * hit, by the source's call; . = no result shown. Hits are enriched below; roughly 1.8% of the tested compounds scored in any of these assays.
SMILES,Fam108B counter,PAD4 FP inh,PME-1 primary,LYPLA1 inh,GSTO1 counter,LYPLA2 inh,GSTO1 confirm,others
COc1ccccc1N(C(=O)CCl)c1cn(C(C)=O)c2ccccc12,-1,4,7,-1,71*,2,79*,GSTO1 recomb ABPP=14
O=c1c(=Nc2ccccc2O)c(=O)c2ccccc12,1,-17,-1,-1,68*,-3,25,
O=C(Cn1ncc2c([nH]c3ccccc32)c1=O)Nc1ccc(CN2CCCCC2)cc1,-3,1,3,-6,-4,0,.,
CCOC(=O)C(Cc1ccc(O)cc1)NC(=O)CCc1c[nH]c2ccccc12 (centres undefined),-5,-2,5,0,38*,5,5,
Cc1cc(C)c(NC(=O)COC(=O)c2ccc([N+](=O)[O-])s2)c(C)c1,3,-8,-8,-4,6,-3,.,
O=C(CCl)Nc1cc(S(=O)(=O)N2CCCCCC2)ccc1Cl,5,5,12,2,96*,5,96*,
Cn1cccc1/C=N\NC(=O)Cc1ccc(Br)c2ccccc12,-2,3,2,4,4,7,.,
Cc1cc(C)c(S(=O)(=O)Nc2ccc(-c3cn4ccccc4n3)cc2)c(C)c1,4,4,-7,-14,-1,-21,.,
CC(=O)Oc1ccc(OC(C)=O)c(S(=O)(=O)c2ccc(C)c(C)c2)c1,-3,-1,-1,1,47*,0,7,
CC(=O)Nc1cn(-c2ccccc2)nc1-c1ccccc1,-2,-4,-9,-2,5,-5,.,
CCN(CC)C(=O)OCCc1cc2ccccc2c(=O)o1,.,-4,7,0,.,-2,.,
O=C(COc1ccccc1)N=C1SC2CS(=O)(=O)CC2N1c1cccc(F)c1 (centres undefined),1,1,6,-3,3,3,.,
O=C1C2C3C=CC(C2C(=O)N1c1ccc(O)cc1)C1C2C(=O)N(c4ccc(O)cc4)C(=O)C2C31 (centres undefined),7,8,7,3,42*,8,10,
O=C(OC1CCc2ccccc2C1=O)c1ccccc1O (centres undefined),-8,1,3,-2,54*,8,48*,
CNCc1ccccc1Sc1ccc(O)c(O)c1,5,-1,4,1,74*,8,71*,
CC(C)CC1Nc2ccc(C(=O)NCc3ccc4c(c3)OCO4)cc2NC1=O (centres undefined),3,6,-8,-3,45*,3,32,
COc1ccc(S(=O)(=O)N2CCCCC2)cc1NC(=O)c1cnc(C)cn1,.,4,-5,2,.,6,.,
O=[N+]([O-])c1ccc(/C=[N+](\[O-])[C@@H]2CCCC[C@@H]2/[N+]([O-])=C/c2ccc([N+](=O)[O-])o2)o1,4,-11,-2,4,40*,3,18,
CC(=O)N(c1ccc2oc(=O)sc2c1)S(=O)(=O)c1ccc(C(=O)O)cc1,2,12,4,-2,24,-4,.,
O=C(Cc1ccc2c(c1)OCCO2)c1c(O)cc(O)cc1O,3,-5,-6,1,51*,6,35,
Cc1cc(=O)n(-c2ccc(C(=O)O)cc2)[nH]1,5,2,-3,-5,63*,-5,-1,
Oc1ccc(/C=N/N2CCCCC2)c(O)c1O,2,-11,3,-1,46*,-1,14,
O=C(Nc1cccc(F)c1)c1ccc(S(=O)(=O)N2CCCCC2)cc1,-4,1,0,-6,-5,-9,.,
O=C1C(Cl)=C(NCCN2CCCCC2)C(=O)c2ccccc21,4,-3,4,-1,71*,4,52*,
COc1cc(NC(=O)CSc2cc(C)c3cc(C)cc(C)c3n2)c(C(=O)O)cc1OC,0,1,3,-2,-10,4,.,
SMILES,Fam108B counter,PAD4 FP inh,PME-1 primary,LYPLA1 inh,GSTO1 counter,LYPLA2 inh,GSTO1 confirm,others
O=C(O)c1ccccc1NS(=O)(=O)c1cccc(C(F)(F)F)c1,3,-3,-3,2,-8,5,.,
Cc1ccc(N(C(=O)CCl)C(C(=O)NC2CCCCC2)c2cccnc2)cc1C (centres undefined),1,1,-1,0,99*,-1,92*,GSTO1 recomb ABPP=71
CC1=C(C(=O)OCc2ccccc2)C(c2ccccc2OS(=O)(=O)c2ccccc2[N+](=O)[O-])NC(=O)N1CCCC(=O)O (centres undefined),2,1,4,-5,58*,-2,63*,
CC(CCc1ccccc1)NC(=O)CN1CCN(Cc2ccccc2)C1=O (centres undefined),2,-2,1,-3,1,-1,.,
CC(C)(c1ccccc1)c1ccc(OCC2CO2)cc1 (centres undefined),-1,3,4,-1,94*,-4,91*,GSTO1 recomb ABPP=63
CN(C)Cc1cc(O)c(CN(C)C)cc1O,3,-10,0,0,53*,0,11,
Cc1cccc(C)c1NC(=O)CN1C(=O)S/C(=C\c2cccn2C)C1=O,-3,-2,3,-2,5,-6,.,
CC(CCc1ccccc1)NC(=O)CN1CCN(c2ccc(O)cc2)CC1 (centres undefined),-1,-3,9,1,38*,8,8,
COc1ccc(NC(=O)CC2CC3CCC2C3)cc1S(=O)(=O)N1CCOCC1 (centres undefined),.,-2,.,.,.,.,.,
Cc1ccc2nc(N3CCN(CCO)CC3)nc(-c3ccccc3)c2c1,0,1,3,0,43*,2,25,
CC1CC(C)CN(S(=O)(=O)CC23CCC(CC2=O)C3(C)C)C1 (centres undefined),2,2,-3,1,2,-4,.,
O=[N+]([O-])c1ccc2c(c1N1CCCCC1)=NC1(CCCCC1)[N+]=2[O-],7,-2,7,0,57*,2,6,
C[C@@H]1O[C@@H](Oc2c(-c3cc(O)c(O)c(O)c3)oc3cc(O)cc(O)c3c2=O)[C@H](O)[C@H](O)[C@H]1O,-7,0,-32,-13,54*,-27,16,
O=C(NCc1ccccc1)C(c1ccccc1F)N(C(=O)c1csnn1)C1CCCC1 (centres undefined),4,2,-1,3,1,0,.,
Cc1cc2nnc(SCC(=O)NC3CCCCC3)n2c(N)n1,5,-4,-1,-3,-1,-4,.,
